# Screens: PubChem BioAssay, National Center for Advancing Translational Sciences (NCATS)
# The list is not random: actives were taken first. Their share in the collection is about 2.4%.
# D2 antagonist: D2 dopamine receptor (human) antagonism; HEK293 TREx D2 cells, calcium flux, dopamine EC80; inhibition, % at 10 µM; actives 2% (n = 340,000); in the data active = inhibition above about 30%; inactive = below that, where a call was filed; also: 0% is about no effect
# Target sequence (P14416 whole entry, looked up): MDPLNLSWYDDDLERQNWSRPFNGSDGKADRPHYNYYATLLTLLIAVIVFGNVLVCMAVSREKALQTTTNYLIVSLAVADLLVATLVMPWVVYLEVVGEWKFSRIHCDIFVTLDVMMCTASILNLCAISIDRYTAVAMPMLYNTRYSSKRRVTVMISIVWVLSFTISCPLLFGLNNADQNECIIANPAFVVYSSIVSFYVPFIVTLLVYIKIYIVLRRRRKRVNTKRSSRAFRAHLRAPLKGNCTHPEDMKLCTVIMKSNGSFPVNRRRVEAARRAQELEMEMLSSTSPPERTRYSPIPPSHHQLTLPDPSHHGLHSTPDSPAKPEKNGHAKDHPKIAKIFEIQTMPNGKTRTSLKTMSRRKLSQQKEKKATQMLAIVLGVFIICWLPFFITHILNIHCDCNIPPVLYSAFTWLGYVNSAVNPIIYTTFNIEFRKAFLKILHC
#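 Antagonism is scored as inhibition of an EC80 dopamine-evoked calcium signal in a force-coupled, tetracycline-inducible HEK293 T-REx D2 line, with compound present 180 s before agonist.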
# D2 PAM-1: positive allosteric modulators of human D2 dopamine receptor; AID 624464; potentiation, % (test concentration not listed); P14416; DiscoveRx D2 beta-arrestin cells, luminescence, 90 min; 100% = 57 uM dopamine signal; actives 0.23% (n = 360,000); in the data active = potentiation above about 50%; inconclusive = mostly about 30% to 49%
#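 D2 cells co-treated with compound plus 50 nM dopamine (EC20) for 90 min at 37 deg C to detect potentiation. Beta-arrestin recruitment was read as enzyme-fragment luminescence after 1 h at ambient temperature. Full response was set by 57 uM dopamine.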
# D2 PAM-2: positively modulates the human D2 dopamine receptor allosterically; P14416; HEK293 T-REx D2, calcium flux, EC20 dopamine potentiation; potentiation, % at 10 µM; actives 0.34% (n = 340,000);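 active = potentiation over 3 SD above the plate norm, cut at about 30% in these data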; also: 0% is about no effect
#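 Tetracycline-induced HEK293 T-REx cells force-coupled to calcium signalling expressed D2; compounds were pin-added after a 10 s baseline, read kinetically 180 s, then an EC20 dopamine challenge followed with a further 180 s calcium read.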
# D2 ag-1: human D2 receptor agonism in beta-arrestin assay | AID 624465 | activation, % (no concentration beside the values) | DiscoveRx PathHunter D2 beta-arrestin, luminescence, 90 min; 100% = 57 uM dopamine signal | P14416 | actives 0.084% (n = 360,000); in the data active = activation above about 40%; inconclusive = between about 15% and that limit
#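 DiscoveRx PathHunter D2 beta-arrestin cells (2,100/well) attached overnight, then compound-stimulated 90 min at 37 C in HBSS/10 mM HEPES/0.1% Tween-20 buffer; beta-galactosidase complementation read by luminescence after 1 h at ambient temperature. Dopamine 57 uM final (EC100) as control.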
# D2 ag-2: D2 dopamine receptor (human) agonism. activation, % at 2 µM. P14416. actives 0.53% (n = 340,000). HEK293 T-REx D2 cells, calcium flux agonist mode;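 active = activation over 3 SD above normal in the single-dose calcium agonist read, cut at about 30% in these data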; also: 0% is about no effect
#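 Agonism scored from kinetic calcium signal (1 read/sec, 180 s) following compound pin transfer, after a 10 s baseline. Cells: HEK293 Trex line expressing inducible D2 receptor coupled to calcium, dye-loaded after overnight culture at 30 C.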
# * marks the source's active call; other numbers are inactive results; ? = inconclusive; nt = not tested or not shown.
SMILES,D2 antagonist,D2 PAM-1,D2 PAM-2,D2 ag-1,D2 ag-2
O=C(CCCCCn1c(=S)[nH]c2ccc(N3CCOCC3)cc2c1=O)NCc1ccccc1,16.5,0.3,-1.2,-7.8,-1.1
Cc1occc1C(=O)NNC(=O)c1nn(C)c(=O)c2ccccc12,-13.0,0.0,30.9*,-2.1,-0.1
COc1cccc(-n2cc(CN(C)C(=O)C3CCC(=O)N(C4CC4)C3)cn2)c1 (stereo unspecified),nt,-6.9,nt,-3.3,nt
Cc1ccc(-c2nc3cnccn3c2Nc2ccc3c(c2)OCO3)o1,35.5*,9.1,-4.9,5.2,0.6
COc1ccc(Cl)cc1NC(=O)CSc1cn(CC(=O)N2CCCCCC2)c2ccccc12,nt,nt,-3.2,nt,0.2
CS(=O)(=O)N1CCN(c2ccccc2NC(=O)c2cccnc2Cl)CC1,32.8*,-4.9,-1.3,-4.2,0.0
N/C(=N\c1nc2c(c(=O)[nH]1)CCCC2)Nc1ccccc1,-4.4,10.7,7.6,0.3,-0.5
O=C1c2ccccc2C(=O)N1CCc1nc2ccccc2c(=O)n1Cc1ccco1,40.4*,4.0,1.1,-3.4,0.6
COc1ccc(Cl)cc1S(=O)(=O)n1cnc2ccccc21,79.0*,12.5,12.1,-4.2,-0.5
O=C(Cn1c2[n+](c3ccc(C(F)(F)F)cc31)CCCCC2)c1cccc([N+](=O)[O-])c1,35.3*,-20.5,-22.1,-7.6,0.6
Cc1ccc(NC(=O)CN2C(=O)c3ccccc3Sc3ncccc32)c(C)c1,nt,nt,4.5,nt,-0.3
COc1ccc(-c2nnc(NC(=O)C(C)C)s2)c(OC)c1,10.4,-5.0,36.5*,-1.0,0.7
COCCN(CC(=O)Nc1cccc(C)c1C)C(=O)c1ccc2ccccc2n1,24.6,-8.5,7.2,-1.7,0.4
COc1ccccc1CNc1ncnc2c1c(-c1ccccc1)cn2-c1cccc(C)c1,nt,nt,-14.4,nt,-0.2
O=C(CCN1CCN(c2ccccc2)CC1)NNC(=O)c1ccccc1,nt,-11.7,nt,4.0,nt
Cc1cccc(C)c1NC(=O)CCCSc1nc2ccccc2s1,-3.5,-20.8,7.6,-3.4,-0.6
C=CCn1c(=S)[nH]c2scc(-c3ccc(C)o3)c2c1=O,31.8*,-3.1,11.2,-3.4,1.8
COc1ccc(-c2nn(-c3ccccc3C)cc2CNCc2cccnc2)cc1F,39.4*,-8.1,-25.0,-2.1,-1.9
CCN1CCN(C(=O)c2oc(=O)c3ccccc3c2-c2ccc(C)cc2)CC1,59.2*,-11.0,-24.1,-3.9,-0.7
CCc1ccc(NC(=O)C2CCN(c3cc(C)nc4c(-c5ccc(Cl)cc5)c(C)nn34)CC2)cc1,nt,nt,10.6,nt,0.3
CC(C)N(c1ccccc1)c1ccc(NC(=S)NCCN(C)C)cc1,82.5*,-0.4,-28.6,4.8,1.2
Cc1noc(-c2ccc(Cl)cc2)c1C(=O)O/N=C(\N)c1ccc(C(C)(C)C)cc1,nt,150.7*,nt,47.1*,nt
COc1cc(-c2coc3c(C(=O)NCc4ccc(OC)c(OC)c4)cccc23)ccc1O,nt,-7.4,nt,67.8*,nt
Cn1nnnc1Sc1ncnc2scc(-c3ccc(C(F)(F)F)cc3)c12,1.0,nt,-5.2,nt,-1.0
CCc1cccc(-n2c(=O)c3cccnc3n2CC(=O)Nc2ccc(F)c(C)c2)c1,nt,nt,-3.8,nt,0.1
SMILES,D2 antagonist,D2 PAM-1,D2 PAM-2,D2 ag-1,D2 ag-2
CC(=O)Nc1ccc(S(=O)(=O)Nc2ccc(F)c([N+](=O)[O-])c2)cc1,43.0*,1.0,-13.7,-8.6,1.5
Cc1cc(Br)ccc1NC(=O)CNC(=O)COc1ccccc1C,31.9*,-13.2,-13.7,-5.1,0.1
CC1(c2ccc3noc(-c4ccccc4)c3c2)OCCO1,-12.4,58.4*,15.8,14.4,-0.5
Cc1nc2c(o1)C(=O)c1ccccc1C2=Nc1ccccc1,nt,51.2*,nt,?,nt
CCOC(=O)C1=C(CSc2nc(-c3ccncc3)ccc2C#N)OC(N)=C(C#N)C1c1ccc(OC)cc1 (stereo unspecified),17.1,17.7,0.1,6.2,-0.4
Cc1ccc(-c2nc3cc(NC(=O)C(C)C)ccc3o2)cc1,2.8,-10.6,-8.1,-0.7,-1.4
CC(C)C[C@H]1C(=O)N2CCC[C@H]2[C@]2(O)O[C@](NC(=O)C3C=C4c5cccc6[nH]c(Br)c(c56)C[C@H]4N(C)C3)(C(C)C)C(=O)N12 (stereo partly specified),nt,?,nt,52.2*,nt
CC(=O)Nc1ccc(N=Cc2c(O)c3ccccc3oc2=O)cc1,nt,-8.1,nt,-5.4,nt
